# Compound activity deposited in PubChem BioAssay by National Center for Advancing Translational Sciences (NCATS).
# A selection: hits, their analogues and other compounds. The true share with any hit is near 19%.
# IL-1B inflam inh: blocks inflammasome-driven IL-1 beta release; THP-1 LPS/ATP IL-1B secretion, AlphaLISA, 16 h; hits give low values; activity change, % at 57.5 µM; actives 4.7% (n = 360,000); AID 743279; in the data active = activity change below about -50%; inconclusive = mostly about -30% to -49%
#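 THP-1 cells pretreated 1 hr with compounds (up to 57.5 uM final), then stimulated with LPS (250 ng/mL final) plus ATP (1.25 mM final); secreted IL-1B measured by AlphaLISA after 16 hr, decreased signal indicating inhibition.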
# HT1080NT lethal: kills 2HG-producing HT-1080-NT fibrosarcoma cells; Potency, µM (top dose mostly 46.1 µM), without a hit: at the highest dose activity, negative = less viability, most hits filed as cytotoxic; HT-1080-NT fibrosarcoma viability, CellTiter-Glo ATP luminescence, 48 h; actives 1.6% (n = 360,000);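 note: NT is the 2HG producing partner of a matched IDH1 knockdown line; potency is the fitted concentration of half-maximal effect; 0% = DMSO-treated cells and -100% = media-only wells without cells; nearly all actives have a fitted effect of over 55% in size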
#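 Compounds were tested in concentration-response format on HT-1080-NT cells for 48 hours at 37 degrees C. Cell viability came from CellTiter-Glo luminescence; curves were classified by r2, response magnitude and activity.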
# TDP1 cell CPT: DT40-hTDP1 cell growth loss with CPT; chicken DT40 Tdp1-/-;hTDP1 cells + 20 nM CPT, ATP luminescence, 48 h; Potency, µM (highest dose often 46.2 µM), without a hit: top-dose activity change, negative = growth inhibition, actives largely listed as inhibitors; actives 12% (n = 420,000); AID 686979; note: potency is the fitted concentration of half-maximal effect; nearly all actives have a fitted effect of over 55% in size
#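 Chicken DT40 Tdp1-/- cells stably complemented with human TDP1 were seeded at 400 cells/well in medium containing 20 nM camptothecin, exposed to pin-transferred compounds, and grown at 37 °C for at least 48 hr. Viability was read as ATP luminescence.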
# HT1080 IDH1KD tx: kills HT-1080 cells with IDH1 knockdown; HT-1080 IDH1 knockdown viability, ATP luminescence, 48 h; actives 2% (n = 360,000); Potency, µM (highest dose often 46.1 µM), inactives show at the top dose activity, negative = toxicity, most hits filed as cytotoxic;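 note: potency is the fitted concentration of half-maximal effect; 0% = DMSO wells and -100% = cell-free medium wells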
#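 CellTiter-Glo luminescence after 48 h compound exposure at 37 degrees C of IDH1-knockdown HT-1080 cells in 5% FBS RPMI. %Activity scaled between DMSO wells and cell-free media wells, with curves fitted and assigned curve classes.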
# DT40 TDP1 no CPT: qHTS for Inhibitors of human tyrosyl-DNA phosphodiesterase 1 (TDP1): qHTS in cells in absence of CPT; Potency, µM (titrated, usually from 46.2 µM), for inactives: at the top dose activity change, negative = growth inhibition, usual class: inhibitors; actives 15% (n = 420,000); AID 686978, 2013; DT40 Tdp1-/- hTDP1 cells, no CPT, ATP luminescence, 48 h; note: potency is the fitted concentration of half-maximal effect; nearly all actives have a fitted effect of over 55% in size
#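 Chicken DT40 Tdp1-/- cells stably complemented with human TDP1 were seeded at 400 cells/well with DMSO in place of 20 nM camptothecin. After compound pinning, cells grew at least 48 hr at 37 °C; viability read by CellTiter-Glo luminescence.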
# uPA generation: inhibitors of cell surface uPA generation. cell surface uPA generation assay, qHTS. Potency, µM (doses to about 38.3 µM), inactives show at the top dose activity change, negative = inhibition, usual class: inhibitors. actives 0.31% (n = 330,000). AID 540303; active = well fitted inhibition curve with a large enough effect; inconclusive = small, poorly fitted or top-dose-only effect; inactive = no such curve, though single readings can be large or run the other way; tested in mouse RAW 264.7 cells; note: potency is the fitted concentration of half-maximal effect; nearly all actives have a fitted effect of over 55% in size
# An asterisk follows results filed as active; u = inconclusive; x = no result given; [ ] = dose if it differs, or a comment. Unless noted, calls come from the whole dose curve; as a rule, active = well fitted curve in the direction sought with a large enough effect; inconclusive = small, poorly fitted or top-dose-only effect, or another doubt; inactive = no such curve, though single readings can be large; an effect the other way counts as inactive or inconclusive. Unless noted, % is set by controls: 0 for no effect and ±100 for the full control effect.
SMILES,IL-1B inflam inh,HT1080NT lethal,TDP1 cell CPT,HT1080 IDH1KD tx,DT40 TDP1 no CPT,uPA generation
Cc1ccc(N=Nc2c(N)[nH]n3c(=O)cc(C)nc23)cc1,-8,-1%,u,-5%,15µM*,-4%
O=C1CC(Cc2ccccc2)C(=O)N1CCc1ccc2c(c1)OCO2 (configuration not stated),-12,3%,-1%,-1%,-10%,4%
CC(C)CC(Nc1ncnc2scc(-c3ccccc3)c12)C(=O)O (configuration not stated),29,-9%,-7%,-10%,-25%,-5%
CN(CC(=O)Nc1ccccc1Sc1ccccc1)Cc1nc2ccccc2c(=O)[nH]1,-18,-21%,u,u,18µM*,12%
O=C(c1ccc(S(=O)(=O)N2CCCCCC2)cc1)N1CCC(CN2C(=O)c3cccc4cccc(c34)C2=O)CC1,u,-3%,u,-13%,21µM*,-12%
CCOc1ccc(/C=C/C(=O)c2ccccc2)cc1OC,-103*,-7%,u,0%,u,-7%
O=[N+]([O-])c1ccc(/C=N/Nc2ncc(-c3ccccc3)cn2)cc1,-9,8%,4%,2%,0%,-2%
CCN1CCN(c2nc3c(C)cccn3c(=O)c2/C=C(\C#N)C(=O)NCCCOC)CC1,-18,0%,-4%,0%,6%,-12%
Cc1ccc(S(=O)(=O)NCc2ccc(C(=O)NC3CC3)cc2)cc1,7,6%,-3%,-1%,2%,-2%
COc1ccc2nc(N=Nc3ccc(N(C)C)cc3)sc2c1,-10,1%,16µM*,-7%,u,-12%
CCCCn1c(N)c(N(CCC(C)C)C(=O)COC(=O)Cc2ccc(Cl)cc2)c(=O)[nH]c1=O,u,-3%,u,1%,-19%,-1%
C=CCOc1nc2c(c(=O)n(C)c(=O)n2C)n1Cc1ccccc1,x,-1%,26µM*,1%,18µM*,-13%
COc1ccc(-c2noc(CSCC(=O)Nc3ccc(C)cc3Br)n2)cc1OC,x,x,-30%,x,-22%,x
CCN(CC(=O)NCc1ccc(Cl)cc1)C(=O)CSc1cccc(C(F)(F)F)c1,-28,-4%,18µM*,-4%,18µM*,9%
Cc1ccc(C)c(-n2ccnc2SCC(=O)c2c(N)n(C3CC3)c(=O)[nH]c2=O)c1,6,-4%[9.24 µM],u,-15%,u,-15%
O=C(Nc1ccc([N+](=O)[O-])cc1)Nc1cnccn1,u,-13%,u,-8%,16µM*,-15%
O=C1OCCN1C(=O)[C@H]1[C@H](c2ccccc2)C(c2ccccc2)=NN1c1ccccc1,-7,-6%,u,-8%,-19%,-8%
Cc1cc(N2CC(C)OC(C)C2)n2cc(-c3ccccc3)nc2n1 (configuration not stated),-13,1%,-23%,-6%,u,-5%
c1cncc(CNc2ccnc(-c3cccnc3)n2)c1,x,x,u,x,-7%,x
COC(=O)[C@@]12C[C@@H](CC(=O)NCCCN3CCCC3=O)C(=O)N(Cc3ccc4c(c3)OCO4)C1=CCC(C)(C)C2,7,4%,u,-2%,u,x
O=C(Nc1ccccn1)c1ccc([N+](=O)[O-])o1,-92*,u,16µM*,u,16µM*,7.1µM*
C=C[C@@H]1c2cc(C)ccc2N(S(=O)(=O)c2ccc(C)cc2)[C@H](c2ccccc2)C1(C#N)C#N,66,-18%,7.9µM*,-26%,10µM*,-22%
CCOc1ccccc1NC(=O)NNC(=O)CCc1ccc(OC)cc1,6,24%,1%,4%,10%,4%
O=C(/C=C/Nc1ccccc1)c1ccccc1,12,-12%,-25%,-14%,-6%,-11%
CCc1ccc(NC(=O)Cn2cc(S(=O)(=O)N3CCCC3)c(S(=O)(=O)N3CCCC3)c2)cc1,x,x,-2%,x,-2%,x
SMILES,IL-1B inflam inh,HT1080NT lethal,TDP1 cell CPT,HT1080 IDH1KD tx,DT40 TDP1 no CPT,uPA generation
COc1ccc2[nH]c3c(c2c1)CCN1C(=O)C(CC(=O)NCCC2=CCCCC2)C[C@H](C(=O)N2CCCCC2)[C@@]31C (some centres not stated),-52*,2%,23µM*,11%,18µM*,u
O=C(Cc1ccccc1F)Nc1ccc(S(=O)(=O)N2CCCC2)cc1,-51*,9%,u,4%,1%,-9%
COc1cccc(CNC(=O)[C@@H]2CCCN2C(=O)OC(C)(C)C)c1,-2,3%,-21%,0%,-13%,x
CCCn1c(=O)c(C(=O)NC(C)c2ccccc2)c(O)c2ccccc21 (configuration not stated),2,1%,u,12%,26µM*,2%
O=C(C[n+]1cc(-c2ccc(Cl)cc2)n2c1CCC2)Nc1nc(-c2ccccc2)cs1,u,10%,u,-6%,5.8µM*,-2%
CC(=O)Nc1ccc(N(C(=O)c2ccco2)C(C(=O)NC2CCCC2)c2cccs2)cc1 (configuration not stated),-10,4%,8%,-2%,-29%,2%
Cc1cc(C(=O)Nc2nc3c(s2)CCCC3)cs1,u,6.3µM*,u,u,u,x
O=C(NCC(O)c1ccc2ccccc2c1)c1c(F)cccc1F (configuration not stated),-17,-10%,-11%,-23%,-3%,-1%
CC1(C(=O)NCc2ccccc2Br)CCN1Cc1ccc(-c2ccccn2)cc1 (configuration not stated),-29,u,15µM*,u,18µM*,x
C=CCNC(=O)/C(C#N)=C/c1ccccc1Cl,-58*,-18%,u,3%,u,2%
CC(OC(=O)C1=COCCO1)C(=O)NC1CCCCC1 (configuration not stated),-2,6%,-4%,3%,5%,x
CC(=O)c1c(C)[nH]c(C(=O)CSc2nnc(NC3CC3)s2)c1C,4,-7%,u,-3%,15µM*,0%
COc1ccccc1Nc1c2c(nc3ccc(NC(=O)/C=C/c4cccc(OC)c4OC)cc13)CCCC2,x,x,3.3µM*,x,4.1µM*,x
Cc1c(-c2ccccc2)n(-c2ccc(Cl)cc2)c2nc3c(c(=O)n(C)c(=O)n3C)n12,x,x,2%,x,-6%,x
Cc1nc2ccccc2n1CC(=O)c1ccc(O)c(O)c1,35,-2%,-14%,5%,-14%,-6%
